Holding throughout (experiment): DAPPL (digital affinity profiling via proximity ligation, sequencing); 10 mM Tris-HCl pH 7.5, 50 mM NaCl, 1 mM DTT, 4% glycerol, room temperature, 30 min; GST-TFs on glutathione beads, 16-mer random dsDNA library, 0.1% formaldehyde crosslink after washing; high values mean tight binding
One experiment deals with T1, FEV (Homo sapiens, UniProt Q99581 1-238).
T1 sequence: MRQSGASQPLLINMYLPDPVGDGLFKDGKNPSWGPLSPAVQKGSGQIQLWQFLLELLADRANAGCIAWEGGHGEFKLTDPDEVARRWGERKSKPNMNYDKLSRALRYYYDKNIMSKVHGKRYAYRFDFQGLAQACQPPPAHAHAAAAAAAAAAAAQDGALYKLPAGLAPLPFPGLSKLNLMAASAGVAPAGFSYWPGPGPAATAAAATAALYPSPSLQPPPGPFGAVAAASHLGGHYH
Conditions: protein: recombinant; tags: N-terminal GST; dsDNA, one strand shown. The gist of the method:
(§1)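 Binding signal is each hexamer's read frequency for a factor divided by its frequency in the tag-only sample. The factors were GST-fused human transcription factors from yeast, captured on glutathione beads, DNA-barcoded and pooled with that sample. Pools were incubated with 200 nmole of a random double-stranded 16-mer DNA library in Tris/NaCl/DTT/glycerol buffer at room temperature for 30 min, then washed, crosslinked with 0.1% formaldehyde, proximity-ligated with BsaI/T4 ligase (1 h, 37 °C), PCR-amplified and sequenced on an Illumina NextSeq500.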

The next experiment concerns the target ETV5 (Homo sapiens, UniProt P41161 1-510). Conditions: protein: recombinant; tags: N-terminal GST; dsDNA, one strand shown. The gist of the method:
as §1

For the next experiment, the target named is HSF1 (Homo sapiens, UniProt Q00613 1-529). Conditions: protein: recombinant; tags: N-terminal GST; chain copies: 3; dsDNA, one strand shown. The gist of the method: as §1
Sequence of HSF1 (Q00613 whole entry): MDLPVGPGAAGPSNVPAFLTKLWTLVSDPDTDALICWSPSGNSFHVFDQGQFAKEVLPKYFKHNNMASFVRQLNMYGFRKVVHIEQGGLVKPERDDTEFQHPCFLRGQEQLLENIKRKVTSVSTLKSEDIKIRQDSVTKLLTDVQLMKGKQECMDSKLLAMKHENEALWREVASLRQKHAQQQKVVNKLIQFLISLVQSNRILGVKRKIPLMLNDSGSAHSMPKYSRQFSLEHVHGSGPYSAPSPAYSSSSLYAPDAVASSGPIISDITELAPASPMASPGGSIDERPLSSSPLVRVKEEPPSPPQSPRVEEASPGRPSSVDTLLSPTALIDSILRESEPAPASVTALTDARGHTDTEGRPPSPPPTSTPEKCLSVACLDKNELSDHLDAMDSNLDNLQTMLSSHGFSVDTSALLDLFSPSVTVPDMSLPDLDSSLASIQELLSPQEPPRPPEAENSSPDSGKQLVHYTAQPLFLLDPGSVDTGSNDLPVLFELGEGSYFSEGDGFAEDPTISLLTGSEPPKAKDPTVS
Another experiment deals with T2, SPIC (Homo sapiens, UniProt Q8N5J4 1-248).
T2 sequence: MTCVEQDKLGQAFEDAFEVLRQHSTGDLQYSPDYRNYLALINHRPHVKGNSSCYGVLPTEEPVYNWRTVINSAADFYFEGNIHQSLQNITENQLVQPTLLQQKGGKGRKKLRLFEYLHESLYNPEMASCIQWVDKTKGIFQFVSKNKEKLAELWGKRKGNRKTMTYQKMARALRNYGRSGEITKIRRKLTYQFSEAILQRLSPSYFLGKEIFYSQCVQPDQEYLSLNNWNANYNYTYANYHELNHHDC
Conditions: protein: recombinant; tags: N-terminal GST; dsDNA, one strand shown. The gist of the method: as §1

A further experiment has as its target ELF4 (Homo sapiens, UniProt Q99607 1-663). Conditions: protein: recombinant; tags: N-terminal GST; dsDNA, one strand shown. The gist of the method: as §1
Another experiment deals with T3, ELK4 (Homo sapiens, UniProt P28324-2 1-405).
T3 sequence: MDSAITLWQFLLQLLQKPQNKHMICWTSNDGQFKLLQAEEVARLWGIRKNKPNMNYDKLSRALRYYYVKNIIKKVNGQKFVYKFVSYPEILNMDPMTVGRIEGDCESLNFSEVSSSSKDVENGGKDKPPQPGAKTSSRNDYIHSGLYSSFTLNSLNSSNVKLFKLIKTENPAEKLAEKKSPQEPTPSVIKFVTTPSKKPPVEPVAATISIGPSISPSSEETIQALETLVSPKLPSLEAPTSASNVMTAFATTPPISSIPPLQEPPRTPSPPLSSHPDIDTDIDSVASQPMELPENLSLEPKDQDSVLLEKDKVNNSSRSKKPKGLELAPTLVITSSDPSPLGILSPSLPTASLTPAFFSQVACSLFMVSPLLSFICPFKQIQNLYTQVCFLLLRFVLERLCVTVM
Conditions: protein: recombinant; tags: N-terminal GST; dsDNA, one strand shown. The gist of the method:
as §1

A further experiment deals with T4, ETV2 (Homo sapiens, UniProt O00321 1-342).
T4 sequence: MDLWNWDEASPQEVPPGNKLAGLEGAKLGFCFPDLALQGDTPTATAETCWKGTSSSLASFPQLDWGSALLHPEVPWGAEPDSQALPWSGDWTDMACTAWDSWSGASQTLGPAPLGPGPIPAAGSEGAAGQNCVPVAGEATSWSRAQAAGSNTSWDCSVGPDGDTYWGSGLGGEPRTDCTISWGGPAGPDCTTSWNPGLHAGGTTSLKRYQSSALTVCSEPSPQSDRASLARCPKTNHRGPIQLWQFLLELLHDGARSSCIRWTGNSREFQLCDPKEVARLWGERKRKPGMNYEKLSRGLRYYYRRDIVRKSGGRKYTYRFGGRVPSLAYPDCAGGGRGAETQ
Conditions: protein: recombinant; tags: N-terminal GST; dsDNA, one strand shown. The gist of the method:
as §1

Another experiment has as its target T5, ELF3 (Homo sapiens, UniProt P78545 1-371).
T5 sequence: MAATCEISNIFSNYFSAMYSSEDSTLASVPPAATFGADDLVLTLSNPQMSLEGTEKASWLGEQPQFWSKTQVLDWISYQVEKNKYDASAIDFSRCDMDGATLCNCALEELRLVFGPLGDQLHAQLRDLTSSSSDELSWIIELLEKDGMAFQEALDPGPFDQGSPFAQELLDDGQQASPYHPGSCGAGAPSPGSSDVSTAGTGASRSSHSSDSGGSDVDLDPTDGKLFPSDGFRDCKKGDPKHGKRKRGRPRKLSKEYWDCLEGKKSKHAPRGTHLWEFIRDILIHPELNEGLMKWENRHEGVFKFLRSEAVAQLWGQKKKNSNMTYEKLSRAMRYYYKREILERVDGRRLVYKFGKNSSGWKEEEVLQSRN
Conditions: protein: recombinant; tags: N-terminal GST; dsDNA, one strand shown. The gist of the method: as §1

In a further experiment the target is CRX (Homo sapiens, UniProt O43186 1-299). Conditions: protein: recombinant; tags: N-terminal GST; dsDNA, one strand shown. The gist of the method: as §1
Sequence of CRX (O43186 whole entry): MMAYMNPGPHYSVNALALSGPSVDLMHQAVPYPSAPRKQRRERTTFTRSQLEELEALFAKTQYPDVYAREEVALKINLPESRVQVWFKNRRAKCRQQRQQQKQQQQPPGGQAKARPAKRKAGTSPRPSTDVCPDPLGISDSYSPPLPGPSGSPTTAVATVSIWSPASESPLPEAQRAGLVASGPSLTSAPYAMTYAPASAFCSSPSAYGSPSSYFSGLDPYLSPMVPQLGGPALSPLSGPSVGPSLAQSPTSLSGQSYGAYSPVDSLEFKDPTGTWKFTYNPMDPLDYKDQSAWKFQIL
For a further experiment, the target named is ETV1 (Homo sapiens, UniProt P50549 1-477). Conditions: protein: recombinant; tags: N-terminal GST; dsDNA, one strand shown. The gist of the method: as §1
Sequence of ETV1 (P50549 whole entry): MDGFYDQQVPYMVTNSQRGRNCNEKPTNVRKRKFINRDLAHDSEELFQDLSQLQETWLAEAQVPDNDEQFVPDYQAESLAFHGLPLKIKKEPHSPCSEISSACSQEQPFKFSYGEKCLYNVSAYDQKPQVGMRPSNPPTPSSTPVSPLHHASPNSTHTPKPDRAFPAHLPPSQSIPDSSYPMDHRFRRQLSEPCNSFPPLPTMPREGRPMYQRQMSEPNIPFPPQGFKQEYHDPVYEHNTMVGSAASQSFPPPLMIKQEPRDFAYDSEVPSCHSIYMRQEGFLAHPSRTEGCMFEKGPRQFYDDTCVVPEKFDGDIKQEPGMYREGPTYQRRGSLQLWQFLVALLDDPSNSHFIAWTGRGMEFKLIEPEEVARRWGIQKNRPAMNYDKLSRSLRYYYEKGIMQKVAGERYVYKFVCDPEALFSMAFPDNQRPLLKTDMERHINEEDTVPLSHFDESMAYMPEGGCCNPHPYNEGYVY
A further experiment has as its target T6, ERF (Homo sapiens, UniProt P50548 1-548).
T6 sequence: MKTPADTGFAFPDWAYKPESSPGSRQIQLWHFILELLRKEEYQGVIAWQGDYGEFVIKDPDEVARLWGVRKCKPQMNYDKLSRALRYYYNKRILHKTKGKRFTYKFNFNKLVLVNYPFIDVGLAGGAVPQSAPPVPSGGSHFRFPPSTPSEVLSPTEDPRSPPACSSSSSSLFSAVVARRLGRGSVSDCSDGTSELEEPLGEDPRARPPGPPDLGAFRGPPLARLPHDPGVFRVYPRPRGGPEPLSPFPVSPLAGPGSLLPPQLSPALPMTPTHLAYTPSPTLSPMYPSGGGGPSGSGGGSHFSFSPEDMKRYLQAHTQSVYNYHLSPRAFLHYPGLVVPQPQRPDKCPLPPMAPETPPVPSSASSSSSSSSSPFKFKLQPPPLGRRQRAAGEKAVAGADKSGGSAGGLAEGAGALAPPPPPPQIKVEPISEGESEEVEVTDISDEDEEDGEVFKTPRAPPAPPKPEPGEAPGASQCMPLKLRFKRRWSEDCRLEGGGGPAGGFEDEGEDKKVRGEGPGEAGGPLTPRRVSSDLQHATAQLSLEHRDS
Conditions: protein: recombinant; tags: N-terminal GST; dsDNA, one strand shown. The gist of the method:
as §1

Another experiment addresses T7, ETV3L (Homo sapiens, UniProt Q6ZN32 1-361).
T7 sequence: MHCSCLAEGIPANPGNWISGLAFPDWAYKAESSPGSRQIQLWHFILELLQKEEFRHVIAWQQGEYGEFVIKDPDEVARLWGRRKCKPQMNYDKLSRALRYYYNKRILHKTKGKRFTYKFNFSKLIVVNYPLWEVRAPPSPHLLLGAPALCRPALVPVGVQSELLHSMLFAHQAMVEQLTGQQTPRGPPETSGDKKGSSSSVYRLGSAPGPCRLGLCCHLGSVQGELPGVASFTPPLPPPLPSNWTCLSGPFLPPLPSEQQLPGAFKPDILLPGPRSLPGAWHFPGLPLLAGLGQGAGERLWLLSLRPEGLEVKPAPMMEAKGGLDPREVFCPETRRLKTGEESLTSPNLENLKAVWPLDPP
Conditions: protein: recombinant; tags: N-terminal GST; dsDNA, one strand shown. The gist of the method: as §1

The target of a further experiment is T8, ETS2 (Homo sapiens, UniProt P15036 1-469).
T8 sequence: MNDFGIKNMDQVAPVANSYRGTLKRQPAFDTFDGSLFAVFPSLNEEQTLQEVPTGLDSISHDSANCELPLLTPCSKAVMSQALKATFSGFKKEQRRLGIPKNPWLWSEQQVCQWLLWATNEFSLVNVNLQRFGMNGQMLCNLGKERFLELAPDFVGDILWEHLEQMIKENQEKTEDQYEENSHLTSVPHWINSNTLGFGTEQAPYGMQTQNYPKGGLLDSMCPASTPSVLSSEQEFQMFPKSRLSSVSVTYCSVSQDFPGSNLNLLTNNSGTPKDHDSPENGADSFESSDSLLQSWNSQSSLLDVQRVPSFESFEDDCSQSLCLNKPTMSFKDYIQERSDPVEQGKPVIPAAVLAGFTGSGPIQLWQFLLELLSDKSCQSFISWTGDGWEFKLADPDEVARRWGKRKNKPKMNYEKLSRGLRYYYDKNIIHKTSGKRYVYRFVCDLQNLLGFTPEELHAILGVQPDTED
Conditions: protein: recombinant; tags: N-terminal GST; dsDNA, one strand shown. The gist of the method:
as §1

Another experiment deals with T9, SPDEF (Homo sapiens, UniProt O95238 1-335).
T9 sequence: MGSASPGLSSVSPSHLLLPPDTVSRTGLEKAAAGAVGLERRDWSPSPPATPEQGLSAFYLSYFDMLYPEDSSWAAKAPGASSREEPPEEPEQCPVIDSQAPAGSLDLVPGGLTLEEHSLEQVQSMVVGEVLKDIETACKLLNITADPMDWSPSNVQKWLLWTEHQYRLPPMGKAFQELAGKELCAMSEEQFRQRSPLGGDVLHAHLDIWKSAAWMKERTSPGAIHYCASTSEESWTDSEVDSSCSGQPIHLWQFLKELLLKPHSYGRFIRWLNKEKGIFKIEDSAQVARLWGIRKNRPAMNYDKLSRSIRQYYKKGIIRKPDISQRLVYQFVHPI
Conditions: protein: recombinant; tags: N-terminal GST; dsDNA, one strand shown. The gist of the method: as §1

The target in another experiment is T10, ETV7 (Homo sapiens, UniProt Q9Y603 1-341).
T10 sequence: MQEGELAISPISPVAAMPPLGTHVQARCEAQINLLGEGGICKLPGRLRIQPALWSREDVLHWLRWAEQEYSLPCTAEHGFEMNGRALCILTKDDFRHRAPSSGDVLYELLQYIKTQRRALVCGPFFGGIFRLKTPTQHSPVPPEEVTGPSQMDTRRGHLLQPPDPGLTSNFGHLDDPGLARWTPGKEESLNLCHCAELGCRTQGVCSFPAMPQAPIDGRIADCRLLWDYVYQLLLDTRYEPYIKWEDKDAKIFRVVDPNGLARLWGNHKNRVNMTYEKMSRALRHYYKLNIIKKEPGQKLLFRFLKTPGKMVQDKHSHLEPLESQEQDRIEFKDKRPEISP
Conditions: protein: recombinant; tags: N-terminal GST; dsDNA, one strand shown. The gist of the method:
as §1

The target in another experiment is T11, ELF5 (Homo sapiens, UniProt Q9UKW6-2 1-255).
T11 sequence: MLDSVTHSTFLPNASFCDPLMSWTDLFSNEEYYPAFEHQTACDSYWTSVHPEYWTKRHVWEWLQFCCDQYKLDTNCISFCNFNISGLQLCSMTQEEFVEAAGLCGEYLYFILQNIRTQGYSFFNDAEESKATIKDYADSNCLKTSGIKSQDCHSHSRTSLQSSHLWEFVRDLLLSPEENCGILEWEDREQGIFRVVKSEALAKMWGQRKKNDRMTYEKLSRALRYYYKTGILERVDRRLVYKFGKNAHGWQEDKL
Conditions: protein: recombinant; tags: N-terminal GST; dsDNA, one strand shown. The gist of the method: as §1

Another experiment deals with T12, ETV3 (Homo sapiens, UniProt P41162-2 1-143).
T12 sequence: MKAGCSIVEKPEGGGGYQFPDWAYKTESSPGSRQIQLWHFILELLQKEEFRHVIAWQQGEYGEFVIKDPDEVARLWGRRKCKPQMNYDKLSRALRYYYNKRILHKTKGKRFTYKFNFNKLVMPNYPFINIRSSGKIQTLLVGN
Conditions: protein: recombinant; tags: N-terminal GST; dsDNA, one strand shown. The gist of the method:
as §1

The target in the next experiment is ETV6 (Homo sapiens, UniProt P41212 1-452). Conditions: protein: recombinant; tags: N-terminal GST; dsDNA, one strand shown. The gist of the method: as §1
Sequence of ETV6 (P41212 whole entry): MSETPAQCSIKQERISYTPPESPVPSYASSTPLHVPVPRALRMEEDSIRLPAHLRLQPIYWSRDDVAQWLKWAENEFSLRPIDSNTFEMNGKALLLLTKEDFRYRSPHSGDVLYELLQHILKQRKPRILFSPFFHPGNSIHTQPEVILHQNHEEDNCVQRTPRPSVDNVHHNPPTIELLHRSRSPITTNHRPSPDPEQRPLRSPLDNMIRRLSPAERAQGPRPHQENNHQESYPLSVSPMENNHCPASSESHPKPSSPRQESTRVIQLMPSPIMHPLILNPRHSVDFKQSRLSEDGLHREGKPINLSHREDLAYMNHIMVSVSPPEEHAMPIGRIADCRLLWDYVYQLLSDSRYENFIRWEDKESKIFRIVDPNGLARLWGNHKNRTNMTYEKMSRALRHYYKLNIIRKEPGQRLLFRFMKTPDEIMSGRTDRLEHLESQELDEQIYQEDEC

Sequence of ELF4 (Q99607 whole entry): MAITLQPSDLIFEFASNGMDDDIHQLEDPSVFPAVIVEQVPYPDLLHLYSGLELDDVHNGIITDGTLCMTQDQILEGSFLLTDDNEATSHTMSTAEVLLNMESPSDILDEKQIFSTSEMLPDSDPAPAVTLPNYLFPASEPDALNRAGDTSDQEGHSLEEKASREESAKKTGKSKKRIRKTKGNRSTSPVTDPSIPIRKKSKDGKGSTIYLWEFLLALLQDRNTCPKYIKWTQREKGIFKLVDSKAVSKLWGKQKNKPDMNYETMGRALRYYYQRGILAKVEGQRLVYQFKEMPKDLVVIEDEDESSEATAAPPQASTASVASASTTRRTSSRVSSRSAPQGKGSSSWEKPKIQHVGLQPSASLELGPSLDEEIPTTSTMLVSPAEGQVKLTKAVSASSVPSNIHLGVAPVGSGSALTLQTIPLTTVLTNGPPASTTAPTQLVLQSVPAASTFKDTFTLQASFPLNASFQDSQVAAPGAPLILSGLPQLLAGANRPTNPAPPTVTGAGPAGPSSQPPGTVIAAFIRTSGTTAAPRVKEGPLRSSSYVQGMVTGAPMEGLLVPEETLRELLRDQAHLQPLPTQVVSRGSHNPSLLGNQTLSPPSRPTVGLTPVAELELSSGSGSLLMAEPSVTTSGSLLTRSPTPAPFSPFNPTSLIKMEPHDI
Sequence of ETV5 (P41161 whole entry): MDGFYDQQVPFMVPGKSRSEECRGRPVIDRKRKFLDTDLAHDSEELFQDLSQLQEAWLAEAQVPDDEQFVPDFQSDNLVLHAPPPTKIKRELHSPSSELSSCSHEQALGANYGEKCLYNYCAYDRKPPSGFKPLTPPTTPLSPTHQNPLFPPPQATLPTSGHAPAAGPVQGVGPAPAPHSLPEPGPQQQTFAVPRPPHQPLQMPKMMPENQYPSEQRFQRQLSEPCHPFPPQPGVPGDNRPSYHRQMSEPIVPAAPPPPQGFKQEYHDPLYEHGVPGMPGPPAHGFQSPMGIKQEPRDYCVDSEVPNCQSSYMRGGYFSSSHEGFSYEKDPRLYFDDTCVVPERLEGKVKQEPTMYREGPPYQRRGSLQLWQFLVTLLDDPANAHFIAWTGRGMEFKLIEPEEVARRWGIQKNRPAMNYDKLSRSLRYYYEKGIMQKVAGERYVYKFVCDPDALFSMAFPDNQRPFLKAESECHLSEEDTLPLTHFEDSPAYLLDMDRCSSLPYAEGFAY

Regarding CCGCTT, the binding signal is 2.01 fold enrichment (6-mer frequency, TF over GST control) with FEV; 2.03 fold enrichment (6-mer frequency, TF over GST control) in the experiment with ETV5; 1.49 fold enrichment (6-mer frequency, TF over GST control) with HSF1; 1.83 fold enrichment (6-mer frequency, TF over GST control) in the experiment with SPIC; 1.87 fold enrichment (6-mer frequency, TF over GST control) in the experiment with ELF4; 1.8 fold enrichment (6-mer frequency, TF over GST control) with ELK4. Also, the binding signal was 1.6 fold enrichment (6-mer frequency, TF over GST control) in the experiment with ETV2; 2.08 fold enrichment (6-mer frequency, TF over GST control) in the experiment with ELF3; 1.82 fold enrichment (6-mer frequency, TF over GST control) with CRX; 2.11 fold enrichment (6-mer frequency, TF over GST control) with ETV1; 1.77 fold enrichment (6-mer frequency, TF over GST control) with ERF; 1.89 fold enrichment (6-mer frequency, TF over GST control) with ETV3L. Also, the binding signal was 1.95 fold enrichment (6-mer frequency, TF over GST control) with ETS2; 1.99 fold enrichment (6-mer frequency, TF over GST control) with SPDEF; 1.62 fold enrichment (6-mer frequency, TF over GST control) with ETV7; 2.05 fold enrichment (6-mer frequency, TF over GST control) with ELF5; 1.96 fold enrichment (6-mer frequency, TF over GST control) in the experiment with ETV3; 2.17 fold enrichment (6-mer frequency, TF over GST control) in the experiment with ETV6.

(Values after publication PMC7862700, “An all-to-all approach to the identification of sequence-specific readers for epigenetic DNA modifications on cytosine”.)
